Screening data (PubChem BioAssay)
ATXN2 expr inh = inhibitors of ATXN2 expression | Potency, µM (series often up to 57 µM), for the others: top-dose activity change, negative = inhibition, most hits filed as inhibitors | 360,000 tested, 0.72% active | HEK-293 ATXN2-luciferase reporter, luminescence, 24 h; note: % is set by controls: 0 for no effect and ±100 for the full control effect; nearly all actives have a fitted effect of over 55% in size
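qHTS (up to 57 uM final) was run with 24 h compound exposure of reporter cells at 37 °C. Each well was multiplexed: SteadyGlo luminescence measured ATXN2-luciferase expression after a fluorogenic Gly-Phe-AFC viability readout (25 uM final).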
Gal4-VP16 FLuc = inhibits Gal4-VP16 luciferase reporter, ROR gamma counter-screen. 310,000 tested, 3.5% active. Potency, µM (titrated, usually from 53.6 µM), for inactives: at the highest dose activity, negative = inhibition, hits mostly inhibitors. Drosophila S2 Gal4-VP16 UAS-luciferase, luminescence, 20 h. AID 2546;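 note: Gal4-VP16 expression switched on by copper sulfate through the metallothionein promoter; % is set by controls: 0 for no effect and ±100 for the full control effect; nearly all actives have a fitted effect of over 50% in size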
HepG2 tox-1 = HepG2 cytotoxicity, counter-screen for TGF-b inhibitors; HepG2 CAGA-GFP viability, ATP luminescence, 18 h; Potency, µM (titrated, usually from 46.1 µM), without a hit: at the top dose activity change, negative = cytotoxicity, usual class: cytotoxic; 410,000 tested, 0.76% active
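CellTiter-Glo luminescence gave cytotoxicity after 18 hours at 37 degrees C. The cells were HepG2 CAGA-GFP in 1% FBS DMEM, stimulated with 500 pg/mL TGF-beta after compound addition. %Activity was normalised to no-cell wells (complete cell-killing) and DMSO (no toxicity), and curves were fitted and classified.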
S2 tox = viability counter-screen for ATXN expression inhibitors | S2 cells (HEK-293 line with an ATXN2-luciferase reporter) viability, CellTiter-Fluor protease fluorescence, 24 h | Potency, µM (doses to about 56.7 µM), most hits filed as cytotoxic | 400,000 tested, 0.49% active | AID 651635; note: nearly all actives have a fitted effect of over 40% in size
TGFb SMAD3 inh = blocks TGF-b signaling; HepG2 CAGA-GFP TGF-b/SMAD3 reporter, GFP fluorescence, 18 h; TGF-beta stimulated, 500 pg/mL final; Potency, µM (titrated, usually from 46.1 µM), inactives show at the top dose activity, negative = inhibition, hits mostly inhibitors; 410,000 tested, 1.2% active; AID 588855; note: % is set by controls: 0 for no effect and ±100 for the full control effect; nearly all actives have a fitted effect of over 65% in size
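Smad-responsive CAGA-GFP expression was quantified in HEPG2 cells exposed to compounds and 500 pg/mL final TGF-beta for 18 h at 37 degrees C; unstimulated wells defined full inhibition.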
RORg inh = inhibitors of mouse ROR gamma transcriptional activity. Drosophila S2 Gal4-RORgamma UAS-luciferase reporter, 20 h. P51450. Potency, µM (titrated, usually from 53.6 µM), for inactives: at the top dose activity change, negative = inhibition, usual class: inhibitors. 310,000 tested, 5.4% active; note: % is set by controls: 0 for no effect and ±100 for the full control effect; nearly all actives have a fitted effect of over 60% in size
Target sequence (P51450 whole entry, looked up, the tested form may be a part): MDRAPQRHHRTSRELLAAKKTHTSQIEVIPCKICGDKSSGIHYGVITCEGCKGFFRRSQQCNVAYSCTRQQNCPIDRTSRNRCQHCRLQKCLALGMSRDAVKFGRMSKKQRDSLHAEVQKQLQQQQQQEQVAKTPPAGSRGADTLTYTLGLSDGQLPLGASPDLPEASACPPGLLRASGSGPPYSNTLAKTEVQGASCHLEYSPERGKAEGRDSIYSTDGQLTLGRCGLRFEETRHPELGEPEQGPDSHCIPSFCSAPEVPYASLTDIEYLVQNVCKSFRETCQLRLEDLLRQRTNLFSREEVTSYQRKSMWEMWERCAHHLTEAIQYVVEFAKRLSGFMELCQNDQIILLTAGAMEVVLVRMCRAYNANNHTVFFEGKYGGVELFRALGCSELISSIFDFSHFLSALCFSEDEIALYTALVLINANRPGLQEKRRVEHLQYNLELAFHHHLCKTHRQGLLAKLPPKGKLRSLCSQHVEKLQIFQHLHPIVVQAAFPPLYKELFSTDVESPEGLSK
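Drosophila Schneider cells stably carrying a metallothionein-driven Gal4 DBD–ROR gamma fusion and a UAS-Photinus luciferase reporter were exposed to compound for 1 hr, then induced with copper sulfate (700 uM final) for 20 hr at ambient temperature before luminescence reading.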
TGFb confirm = confirmation of TGF-b signaling inhibitors in HepG2 reporter cells; shares compounds with TGFb SMAD3 inh; HepG2 CAGA-GFP TGF-b reporter, GFP fluorescence, 18 h; cells stimulated with TGF-beta, 500 pg/mL; Potency, µM (titrated, usually from 46.1 µM), for the others: at the highest dose activity, negative = inhibition, actives largely listed as inhibitors; 1,600 tested, 63% active; note: % is set by controls: 0 for no effect and ±100 for the full control effect; nearly all actives have a fitted effect of over 65% in size
HepG2 tox-2 = counter-screen for TGF-b inhibitors: cytotoxicity in HepG2 cells; AID 720535; shares compounds with TGFb SMAD3 inh; Potency, µM (highest dose often 46.1 µM), inactives show top-dose activity, negative = cytotoxicity, actives largely listed as inhibitors; HepG2 CAGA-GFP viability, ATP luminescence, 18 h; cells stimulated with TGF-beta, 500 pg/mL; 1,600 tested, 27% active; note: % is set by controls: 0 for no effect and ±100 for the full control effect; nearly all actives have a fitted effect of over 70% in size
CCL64 TGFb inh = TGF-b inhibition, CCL64 orthogonal assay. CCL64 CAGA-GFP reporter, TGF-b stimulated, GFP fluorescence, 18 h. AID 720536. shares compounds with TGFb SMAD3 inh. 1,600 tested, 41% active. Potency, µM (titrated, usually from 46.1 µM), without a hit: at the highest dose activity, negative = inhibition, most hits filed as inhibitors; note: nearly all actives have a fitted effect of over 65% in size
TGFb COP inh = validation of TGF-b inhibitors in HepG2 COP promoter reporter | shares compounds with TGFb SMAD3 inh | HepG2 COP-GFP TGF-b reporter, GFP fluorescence, 18 h; cells stimulated by added recombinant TGF-beta | Potency, µM (top dose mostly 46.1 µM), for the others: top-dose activity, negative = inhibition, hits mostly inhibitors | 1,600 tested, 3% active; note: nearly all actives have a fitted effect of over 70% in size
* hit, by the source's call; i = inactive; ? = inconclusive; · = no result shown; [ ] = remark or other dose. The list is not random: actives were taken first. Their share in the collection is about 6.3%. Calls come from the whole dose curve; as a rule, active = well fitted curve in the direction sought with a large enough effect; inconclusive = small, poorly fitted or top-dose-only effect, or another doubt; inactive = no such curve, though single readings can be large; an effect the other way counts as inactive or inconclusive. Potency is the fitted concentration of half-maximal effect.

SMILES	ATXN2 expr inh	Gal4-VP16 FLuc	HepG2 tox-1	S2 tox	TGFb SMAD3 inh	RORg inh	TGFb confirm	HepG2 tox-2	CCL64 TGFb inh	TGFb COP inh
Cc1ccc(NC(=S)c2ccncc2)c(C)c1	·	-6.8%	-15.5%	i	-9.6%	?	·	·	·	·
O=C(NC(=S)Nc1ccc(Br)c(Cl)c1)C1CC1	12.0%	7.94µM*	-34.9%	i	1.58µM*	4.47µM*	0.82µM*	2.06µM*	?	35.4%
O=C(NCc1ccccn1)NC12CC3CC(CC(C3)C1)C2	1.1%	4.0%	-13.3%	i	-29.4%	-43.1%	·	·	·	·
O=[N+]([O-])c1ccc(-c2nnc(S)n2-c2ccccc2)cc1	·	?	·	·	·	34.7%[1.91 µM]	·	·	·	·
Cc1ccc(NC(=O)c2cc3c(s2)CCCC3)cc1S(=O)(=O)Nc1ccccc1Cl	-22.2%	-1.4%	-7.5%	i	10µM*	?	10.3µM*	?	?	56.4%
O=C1C(Nc2ccccc2)=C/C(=N/S(=O)(=O)c2cccs2)c2ccccc21	7.94µM*	5.01µM*	3.55µM*	·	3.98µM*	4.47µM*	2.59µM*	2.59µM*	3.26µM*	?
COc1ccc(-c2cccc(CCC(=O)N3CCN(c4cc(C)ccc4C)CC3)c2)cc1	-10.5%	·	-11.0%	i	?	·	·	·	·	·
O=C(NC(=S)Nc1cccc(Cl)c1Cl)C1CC1	43.2%	4.47µM*	-24.3%	i	1.26µM*	2.51µM*	1.84µM*	3.66µM*	14.6µM*	63.0%
COc1ccc(CCNC(=O)c2ccc3c(c2)N=C(C)c2ccccc2S3)cc1OC	-35.6%	·	-30.5%	?	?	·	·	·	·	·
O=C(CCC(=O)N1CCSc2ccccc21)NCc1cccc(Cl)c1	-8.1%	-6.9%	-19.0%	i	?	6.7%	?	-8.4%	6.9%	-1.4%
O=C(Nc1ccc(Cl)c(Cl)c1)Nc1ccc(N2CCCC2)c(S(=O)(=O)Nc2ccccc2Cl)c1	?	?	-25.6%	?	3.16µM*	-82.9%	4.61µM*	7.31µM*	0.581µM*	85.8%
CCOc1cc(/C=N/NC(=O)c2ccc3c(c2)OCCO3)cc(Br)c1O	12.6%	5.2%	-38.2%	·	-17.1%	?	·	·	·	·
CSc1ccc(C2NN=C(c3ccccc3)S2)cc1 (configuration not stated)	-31.2%	·	-27.2%	i	2.7%	·	·	·	·	·
CC(CN(C)Cc1nc(Cc2cccc(C(F)(F)F)c2)no1)CN1CCCC1 (configuration not stated)	-18.4%	-8.2%	-11.5%	?	-4.2%	18.4%	·	·	·	·
Cc1cc(Cl)n2c(nc3cc(F)c(F)cc32)c1C#N	?	7.08µM*	-27.6%	?	6.31µM*	4.47µM*	1.3µM*	5.8µM*	1.3µM*	18.4µM*
O=C(Nc1ccccc1Sc1ccccc1)c1cnn2c1NC(=C1CC1)C=C2C(F)F	·	·	-15.3%	·	-1.6%	·	·	·	·	·
COc1ccc(-c2cc3ccccc3oc2=O)cc1NC(=O)c1ccc([N+](=O)[O-])o1	8.6%	-8.5%	-19.3%	?	6.31µM*	1.6%	1.84µM*	?	-27.2%	-1.7%
COc1ccc(-c2nnn(CC(=O)N3CCN(c4ccccc4OC)CC3)n2)cc1OC	-0.2%	-5.5%	6.5%	i	-1.8%	-0.6%	·	·	·	·
O=C(Nc1ccc(F)cc1)Nc1ccc(N2CCCC2)c(S(=O)(=O)Nc2ccccc2Cl)c1	?	?	-3.9%	?	3.98µM*	?	4.11µM*	7.31µM*	5.8µM*	109.3%
O=C1C=C(Nc2ccccc2)C(=O)c2ccccc21	-16.5%	?	5.01µM*	?	3.98µM*	?	6.51µM*	14.6µM*	?	-65.3%
O=c1cc(NS(=O)(=O)c2ccccc2)nc(SCc2ccc(Cl)cc2)[nH]1	3.1%	-11.7%	-49.8%	?	3.98µM*	14.2%	?	-23.9%	18.4µM*	4.2%
O=C(Nc1ccc2c(c1)OCCO2)C(c1cc2ccccc2o1)N1CCN(C/C=C/c2ccccc2)CC1 (configuration not stated)	15.0%	·	-20.0%	?	?	·	·	·	·	·
COC(=O)c1ccc(C(=O)OC)c(NC(=O)CSc2cccc[n+]2[O-])c1	1µM*	3.55µM*	6.31µM*	1.26µM*	3.55µM*	5.01µM*	-15.0%	5.7%	-7.8%	11.5%
Cn1nnnc1SC(C(=O)Nc1cccc(C(F)(F)F)c1)c1ccccc1 (configuration not stated)	-13.4%	-13.7%	-3.6%	i	11.2µM*	-10.7%	?	-20.5%	?	3.8%
COc1ccc(Nc2nnc(-c3ccc(C)cc3)c3ccccc23)cc1C(=O)N1CCCCC1	?	-14.8%	-21.2%	?	15.8µM*	20.5%	-87.5%	?	?	45.3%
CC(C)Cc1nn2c(=O)cc(COC(=O)c3cccc(NC(=O)c4cccs4)c3)nc2s1	·	·	7.0%	·	-0.4%	·	·	·	·	·
CCOc1ccc(NC(=O)/C=C/c2ccccc2)c([N+](=O)[O-])c1	27.0%	-9.5%	-13.8%	i	-3.3%	2.8%	·	·	·	·
O=C(Nc1cccc(C(F)(F)F)c1)C(SCCO)c1ccccc1 (configuration not stated)	4.3%	-9.3%	-3.8%	i	-15.4%	12.5%	·	·	·	·
